B1: unnamed (peptide)
chain: RSVKRPRRAPRPVVS

biological target: AgAbp1; test: SPOT peptide array binding signal intensity (averaged, normalized) (arbitrary units (background-subtracted, floor 0; scale differs between SH3 domains)); higher = stronger binding of the SH3 domain to the peptide
Summary of the method: (§1)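 Cellulose membranes carried synthetic 15-mer peptides with cysteines swapped for serines. These were incubated overnight at 4°C with 10 μg/ml of GST-fused SH3 domains from four yeast species in TBS-based blocking buffer. Binding signal, detected with anti-GST antibody and quantified in Genespotter, is the normalized, background-subtracted spot intensity averaged over replicates, in arbitrary units specific to each domain.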

Binder	SPOT peptide array binding signal intensity
B1	124

biological target: AgBbc1; test: as above
Summary of the method: as §1

Binder	SPOT peptide array binding signal intensity
B1	434

biological target: AgBem1-D1; test: as above
Summary of the method: as §1

Binder	SPOT peptide array binding signal intensity
B1	116

biological target: AgBzz1-D1; test: as above
Summary of the method: as §1

Binder	SPOT peptide array binding signal intensity
B1	54.5

biological target: AgBzz1-D2; test: as above
Summary of the method: as §1

Binder	SPOT peptide array binding signal intensity
B1	19

biological target: AgCyk3; test: as above
Summary of the method: as §1

Binder	SPOT peptide array binding signal intensity
B1	2

biological target: AgFus1; test: as above
Summary of the method: as §1

Binder	SPOT peptide array binding signal intensity
B1	372

biological target: AgHof1; test: as above
Summary of the method: as §1

Binder	SPOT peptide array binding signal intensity
B1	49

biological target: AgHse1; test: as above
Summary of the method: as §1

Binder	SPOT peptide array binding signal intensity
B1	592

biological target: AgLsb1; test: as above
Summary of the method: as §1

Binder	SPOT peptide array binding signal intensity
B1	4.5

biological target: AgLsb4; test: as above
Summary of the method: as §1

Binder	SPOT peptide array binding signal intensity
B1	150

biological target: AgMyo5; test: as above
Summary of the method: as §1

Binder	SPOT peptide array binding signal intensity
B1	1.25

biological target: AgNbp2; test: as above
Summary of the method: as §1

Binder	SPOT peptide array binding signal intensity
B1	908

biological target: AgRvs167; test: as above
Summary of the method: as §1

Binder	SPOT peptide array binding signal intensity
B1	2.17

biological target: AgSho1; test: as above
Summary of the method: as §1

Binder	SPOT peptide array binding signal intensity
B1	5

biological target: AgSla1-D1-D2; test: as above
Summary of the method: as §1

Binder	SPOT peptide array binding signal intensity
B1	15

biological target: AgSla1-D3; test: as above
Summary of the method: as §1

Binder	SPOT peptide array binding signal intensity
B1	6.25

biological target: CaAbp1-D1; test: as above
Summary of the method: as §1

Binder	SPOT peptide array binding signal intensity
B1	586

biological target: CaAbp1-D2; test: as above
Summary of the method: as §1

Binder	SPOT peptide array binding signal intensity
B1	430

biological target: CaBbc1; test: as above
Summary of the method: as §1

Binder	SPOT peptide array binding signal intensity
B1	663

biological target: CaBem1-D1; test: as above
Summary of the method: as §1

Binder	SPOT peptide array binding signal intensity
B1	140

biological target: CaBzz1-D1; test: as above
Summary of the method: as §1

Binder	SPOT peptide array binding signal intensity
B1	108

biological target: CaBzz1-D2; test: as above
Summary of the method: as §1

Binder	SPOT peptide array binding signal intensity
B1	165

biological target: CaCyk3; test: as above
Summary of the method: as §1

Binder	SPOT peptide array binding signal intensity
B1	106

biological target: CaFus1; test: as above
Summary of the method: as §1

Binder	SPOT peptide array binding signal intensity
B1	208

biological target: CaHof1; test: as above
Summary of the method: as §1

Binder	SPOT peptide array binding signal intensity
B1	2

biological target: CaHse1; test: as above
Summary of the method: as §1

Binder	SPOT peptide array binding signal intensity
B1	47.5

biological target: CaLsb1; test: as above
Summary of the method: as §1

Binder	SPOT peptide array binding signal intensity
B1	0.75

biological target: CaLsb4; test: as above
Summary of the method: as §1

Binder	SPOT peptide array binding signal intensity
B1	1720

biological target: CaMyo5; test: as above
Summary of the method: as §1

Binder	SPOT peptide array binding signal intensity
B1	2

biological target: CaNbp2; test: as above
Summary of the method: as §1

Binder	SPOT peptide array binding signal intensity
B1	1160

biological target: CaRvs167; test: as above
Summary of the method: as §1

Binder	SPOT peptide array binding signal intensity
B1	20.3

biological target: CaRvs167-3; test: as above
Summary of the method: as §1

Binder	SPOT peptide array binding signal intensity
B1	26.5

biological target: CaSho1; test: as above
Summary of the method: as §1

Binder	SPOT peptide array binding signal intensity
B1	198

biological target: CaSla1-D1-D2; test: as above
Summary of the method: as §1

Binder	SPOT peptide array binding signal intensity
B1	990

biological target: CaSla1-D3; test: as above
Summary of the method: as §1

Binder	SPOT peptide array binding signal intensity
B1	0.5

biological target: ScAbp1; test: as above
Summary of the method: as §1

Binder	SPOT peptide array binding signal intensity
B1	113

biological target: ScBbc1; test: as above
Summary of the method: as §1

Binder	SPOT peptide array binding signal intensity
B1	306

biological target: ScBem1-D1; test: as above
Summary of the method: as §1

Binder	SPOT peptide array binding signal intensity
B1	46.5

biological target: ScBzz1-D1; test: as above
Summary of the method: as §1

Binder	SPOT peptide array binding signal intensity
B1	11.5

biological target: ScBzz1-D2; test: as above
Summary of the method: as §1

Binder	SPOT peptide array binding signal intensity
B1	26

biological target: ScCyk3; test: as above
Summary of the method: as §1

Binder	SPOT peptide array binding signal intensity
B1	32

biological target: ScFus1; test: as above
Summary of the method: as §1

Binder	SPOT peptide array binding signal intensity
B1	260

biological target: ScHof1; test: as above
Summary of the method: as §1

Binder	SPOT peptide array binding signal intensity
B1	5.25

biological target: ScHse1; test: as above
Summary of the method: as §1

Binder	SPOT peptide array binding signal intensity
B1	1150

biological target: ScLsb1; test: as above
Summary of the method: as §1

Binder	SPOT peptide array binding signal intensity
B1	156

biological target: ScLsb2; test: as above
Summary of the method: as §1

Binder	SPOT peptide array binding signal intensity
B1	31.5

biological target: ScLsb3; test: as above
Summary of the method: as §1

Binder	SPOT peptide array binding signal intensity
B1	3170

biological target: ScLsb4; test: as above
Summary of the method: as §1

Binder	SPOT peptide array binding signal intensity
B1	192

biological target: ScMyo3; test: as above
Summary of the method: as §1

Binder	SPOT peptide array binding signal intensity
B1	1

biological target: ScMyo5; test: as above
Summary of the method: as §1

Binder	SPOT peptide array binding signal intensity
B1	4.25

biological target: ScNbp2; test: as above
Summary of the method: as §1

Binder	SPOT peptide array binding signal intensity
B1	2270

biological target: ScPex13; test: as above
Summary of the method: as §1

Binder	SPOT peptide array binding signal intensity
B1	2.75

biological target: ScRvs167; test: as above
Summary of the method: as §1

Binder	SPOT peptide array binding signal intensity
B1	75

biological target: ScSho1; test: as above
Summary of the method: as §1

Binder	SPOT peptide array binding signal intensity
B1	344

biological target: ScSla1-D1-D2; test: as above
Summary of the method: as §1

Binder	SPOT peptide array binding signal intensity
B1	839

biological target: ScSla1-D3; test: as above
Summary of the method: as §1

Binder	SPOT peptide array binding signal intensity
B1	15.8

biological target: SpAbp1-D1; test: as above
Summary of the method: as §1

Binder	SPOT peptide array binding signal intensity
B1	146

biological target: SpBbc1; test: as above
Summary of the method: as §1

Binder	SPOT peptide array binding signal intensity
B1	12

biological target: SpBzz1-D1; test: as above
Summary of the method: as §1

Binder	SPOT peptide array binding signal intensity
B1	250

biological target: SpBzz1-D2; test: as above
Summary of the method: as §1

Binder	SPOT peptide array binding signal intensity
B1	≤ 0

biological target: SpCyk3; test: as above
Summary of the method: as §1

Binder	SPOT peptide array binding signal intensity
B1	2

biological target: SpHof1; test: as above
Summary of the method: as §1

Binder	SPOT peptide array binding signal intensity
B1	268

biological target: SpHof1-2; test: as above
Summary of the method: as §1

Binder	SPOT peptide array binding signal intensity
B1	7

biological target: SpHof1-3; test: as above
Summary of the method: as §1

Binder	SPOT peptide array binding signal intensity
B1	748

biological target: SpHse1; test: as above
Summary of the method: as §1

Binder	SPOT peptide array binding signal intensity
B1	234

biological target: SpLsb1; test: as above
Summary of the method: as §1

Binder	SPOT peptide array binding signal intensity
B1	214

biological target: SpLsb4; test: as above
Summary of the method: as §1

Binder	SPOT peptide array binding signal intensity
B1	2230

biological target: SpMyo1; test: as above
Summary of the method: as §1

Binder	SPOT peptide array binding signal intensity
B1	16

biological target: SpNbp2; test: as above
Summary of the method: as §1

Binder	SPOT peptide array binding signal intensity
B1	412

biological target: SpPex13; test: as above
Summary of the method: as §1

Binder	SPOT peptide array binding signal intensity
B1	10.5

biological target: SpRvs167; test: as above
Summary of the method: as §1

Binder	SPOT peptide array binding signal intensity
B1	11.2

biological target: SpSla1-D1-D2; test: as above
Summary of the method: as §1

Binder	SPOT peptide array binding signal intensity
B1	≤ 0

biological target: SpSla1-D3; test: as above
Summary of the method: as §1

Binder	SPOT peptide array binding signal intensity
B1	3
